Test results taken from PubChem BioAssay (NCATS).
Records with an inconclusive call do not appear. A call without a number means that no potency is given here. Active and inactive are the calls of the source. Calls come from the whole dose curve; as a rule, active = well fitted curve in the direction sought with a large enough effect; inconclusive = small, poorly fitted or top-dose-only effect, or another doubt; inactive = no such curve, though single readings can be large; an effect the other way counts as inactive or inconclusive.

Key:
[1] = biological target: Alpha-galactosidase (Coffea arabica) (UniProt Q42656); assay: Counterscreen for Glucocerebrosidase Inhibitors: qHTS Assay for Coffee Bean alpha-Galactosidase at pH 4.5 (AID 957); note: series mostly up to about 77 µM
Procedure, shortened: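 AC50 values derive from Hill-equation modeling of concentration-response data, normalized to no-enzyme and full-activity controls. The pH 4.5 citrate assay used 2 nM coffee bean enzyme and 80 uM fluorogenic substrate for 20 min.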

[2] = biological target: Alpha-galactosidase (Coffea arabica) (UniProt Q42656); assay: Counterscreen for Glucocerebrosidase Inhibitors: qHTS Assay for Coffee Bean alpha-Galactosidase at pH 5.9 (AID 998)
Procedure, shortened: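 Green coffee bean enzyme (2 nM) with 4-methylumbelliferyl alpha-D-galactopyranoside (80 uM) in 50 mM citric acid, 0.005% Tween-20, pH 5.9, 20 min at room temperature; compounds 0.7 nM–77 uM. Stopped at pH 10, fluorescence Ex365/Em440; Hill-fit AC50.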

[3] = MultiTox-Fluor Cytotoxicity Assay - LYMP1-002 - Dead Cells (AID 960); note: potency is the fitted concentration of half-maximal effect; nearly all actives have a fitted effect of over 60% in size
Procedure, shortened: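 Acute cytotoxicity in a human lymphoblastoid line is scored as rising dead-cell protease signal after 16 hr exposure at 37 C, measured fluorometrically (485/520).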

Alpha-galactosidase (Coffea arabica), sequence (Q42656 whole entry, looked up): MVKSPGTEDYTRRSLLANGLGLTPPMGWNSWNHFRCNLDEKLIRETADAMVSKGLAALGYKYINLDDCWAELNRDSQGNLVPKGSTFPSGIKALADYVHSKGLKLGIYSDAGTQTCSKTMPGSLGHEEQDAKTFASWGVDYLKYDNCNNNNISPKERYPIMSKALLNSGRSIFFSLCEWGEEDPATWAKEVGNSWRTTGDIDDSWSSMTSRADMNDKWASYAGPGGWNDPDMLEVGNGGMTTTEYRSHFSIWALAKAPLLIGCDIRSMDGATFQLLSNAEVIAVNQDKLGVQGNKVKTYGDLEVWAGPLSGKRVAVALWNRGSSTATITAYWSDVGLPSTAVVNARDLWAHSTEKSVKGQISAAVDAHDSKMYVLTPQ

Structure (SMILES)	outcome [1]	outcome [2]	Potency [3]
C/C=C1\C(=O)C[C@@H]2[C@@H]3CCC4=CC(=O)CC[C@@]4(C)[C@H]3CC[C@@]12C	inactive	inactive	
Nc1ncnc2c1nc(Br)n2[C@@H]1O[C@H]2COP(=O)(O)O[C@@H]2[C@H]1O	inactive	inactive	
C=C[C@@]1(C)CC(=O)[C@@]2(O)[C@@]3(C)[C@H](O)CCC(C)(C)[C@@H]3[C@H](O)[C@H](OC(C)=O)[C@]2(C)O1	inactive	inactive	
NCC[C@H]1CCC[C@H](CCN)N1	inactive	inactive	
O=c1cc(O)cc(/C=C\c2ccc(O)c(O)c2)o1	inactive	inactive	
CCN(Cc1ccncc1)C(=O)[C@@H](CO)c1ccccc1	inactive	inactive	
S=C(S)O[C@@H]1C[C@@H]2C[C@H]1[C@@H]1CCC[C@H]21	inactive	inactive	
CC(C)(C(=O)O)c1ccc([C@@H](O)CCCN2CCC(C(O)(c3ccccc3)c3ccccc3)CC2)cc1	inactive	inactive	
CC1CCN(CC[C@@H]2CCCN2S(=O)(=O)c2cccc(O)c2)CC1	inactive	inactive	
O=C(NCCNC[C@@H](O)COc1ccc(O)cc1)N1CCOCC1	inactive	inactive	
CCCCC#Cc1nc(N)c2ncn([C@@H]3O[C@@H](C(=O)NCC)[C@H](O)[C@@H]3O)c2n1	inactive	inactive	
CC(C)(C)NC[C@H](O)c1cc(O)cc(O)c1	inactive	inactive	
FC(F)(F)c1cc(CO[C@@H]2CCCN[C@H]2c2ccccc2)cc(C(F)(F)F)c1	inactive	inactive	
CN1CCc2cc(O)c(O)cc2[C@H](c2ccccc2)C1	inactive	inactive	
N[C@H](Cc1ccc(Cl)cc1)C(=O)O	inactive	inactive	
N=c1ccn2c(n1)O[C@@H]1[C@@H](O)[C@H](CO)O[C@H]12	inactive	inactive	
C[C@@](N)(Cc1ccc(O)cc1)C(=O)O	inactive	inactive	
O[C@H](CN1CCN(c2cccc(Cl)c2)CC1)C(c1ccccc1)c1ccccc1	inactive	inactive	

Structure (SMILES)	outcome [1]	outcome [2]	Potency [3]
CCCCCCCCCCCCCCCC(=O)NC[C@@H](COP(=O)([O-])OCC[N+](C)(C)C)OCC	inactive	inactive	
CCCCCCCC/C=C\CCCCCCCC(=O)NCCc1ccc(O)c(O)c1	inactive	inactive	
Cc1cccc(/C=C\c2ccccc2)n1	inactive	inactive	
C[C@@]12CCC(=O)C=C1CC[C@@H]1[C@@H]2[C@H](O)C[C@]2(C)[C@@H]1CC[C@]2(O)C(=O)COC(=O)CCC(=O)O	inactive	inactive	
COc1cccc(OC)c1OCCNC[C@@H]1COc2ccccc2O1	inactive	inactive	
COC(=O)[C@](C)(N)Cc1ccc(O)cc1	inactive	inactive	
C[C@@H](CN1CCC(Cc2ccccc2)CC1)[C@H](O)c1ccc(O)cc1	inactive	inactive	
C[C@@H]1COc2c(N3CCN(C)CC3)c(F)cc3c(=O)c(C(=O)O)cn1c23	inactive	inactive	
CCCC[C@]1(C2CCCC2)Cc2cc(OCC(=O)O)c(Cl)c(Cl)c2C1=O	inactive	inactive	
CCCN[C@@H](C)C(=O)Nc1ccccc1C	inactive	inactive	
CCCN(CCC)C(=O)[C@@H](CCC(=O)O)NC(=O)c1ccccc1	inactive	inactive	
Cc1cc(C)c(/C=C2/C(=O)Nc3ccccc32)[nH]1	inactive	inactive	
N[C@H](C(=O)O)[C@@H]1C[C@@H]1C(=O)O	inactive	inactive	
COC(=O)c1c(-c2cc(OC)c(OC)c(OC)c2)c2ccnc(OCc3ncccn3)c2c(=O)n1Cc1ccnc(C)c1	inactive	inactive	
O=c1n(CC2CO2)c(=O)n(CC2CO2)c(=O)n1CC1CO1 (stereo unspecified)			31.6 µM (active)
C[C@H](O)[C@H](O)[C@@H]1CNc2nc(N)[nH]c(=O)c2N1	inactive	inactive	
COc1cc2c(cc1C(F)(F)F)N(C(=O)Nc1cc(F)cc(-c3cccnc3)c1)CC2	inactive	inactive	
O=C1[C@@H]2C=CC=CC2=NC(=S)N1CCN1CCC(=C(c2ccc(F)cc2)c2ccc(F)cc2)CC1	inactive	inactive	
